Laboratory results taken from PubChem BioAssay AID2069 (Sanford-Burnham Center for Chemical Genomics, 2009).
The campaign covered roughly 1,200 compounds. About 210 (18%) were called active. Not all results are given here. Unmarked numbers belong to inactive results. Rule as the data show it: active = inhibition above about 30%; inactive = the rest.

Assay: HTRF signal interference by compounds, confirmation, artefact control for SUMOylation inhibitor project, biochemical, uHTS (AID 2069)
Conditions: HTRF interference counterscreen, fluorescence, at 35 µM, stronger effect = higher value

Compound | inhibition
CC(=O)Nc1ccc(NC(=O)Cn2c(-c3ccc(F)cc3)cnc2SCC(=O)Nc2c(C)cccc2C)cc1 | -6.5%
N=C1/C(=C/c2cccn2Cc2ccc(Cl)cc2)C(=O)N=C2SC=CN12 | 18.8%
CCOc1cc(C2c3c(oc4ccccc4c3=O)C(=O)N2c2nccs2)ccc1O (centres undefined) | -2.15%
O=C(CSc1nnc(SCc2ccc(Cl)cc2)s1)N/N=C/c1c[nH]c2ccccc12 | 9.75%
O=C(N=Nc1c(O)n(Cc2ccccc2)c2ccccc12)c1cc2ccccc2cc1O | 10.8%
O=[N+]([O-])c1c(NCCO)cc(N2CCC3(CC2)OCCO3)c2nonc12 | -10.3%
CCc1ccc(NC(=O)NNC(=O)c2cc3ccccc3cc2O)cc1 | 8.2%
O=C(Nc1ccccc1)c1ccc2nc(-c3ccco3)c(-c3ccco3)nc2c1 | 22.8%
Cc1cc(C)cc(Oc2coc3c(CN(C)C)c(O)ccc3c2=O)c1 | 48.2% (active)
Nc1c(C(=O)Nc2ccc(F)cc2)sc2nc(-c3ccco3)ccc12 | 47% (active)
CN(C)/C=N/c1nc2nccc(-c3ccc(F)cc3)n2n1 | 37.5% (active)
O=[N+]([O-])c1ccc(C=Nc2ccc(Cl)c([N+](=O)[O-])c2)s1 | 6.5%
O=C(COC(=O)c1cc(-c2cccs2)nc2ccccc12)NCc1ccco1 | 16.3%
CCOCCCN1CN(Cc2ccco2)CNC1=S | 39.1% (active)
CCC(C)(C)C1CCc2c(sc(NC(=O)c3ccccc3C(=O)O)c2C#N)C1 (centres undefined) | 7.6%
O=C(Nc1nnc(-c2ccccc2SCc2ccccc2)s1)Nc1ccccc1F | 6.45%
Cc1nc2ccc(NC(=O)NCc3ccco3)cc2s1 | 31.5% (active)
Cc1ccc(C2=NN(C(=O)CCC(=O)O)C(c3cn(-c4ccccc4)nc3-c3ccc(C)cc3)C2)cc1 (centres undefined) | 23.6%
O=C1C=C(N2CCOCC2)c2ccccc2C1=O | 51.9% (active)
N#Cc1c(-c2ccc(Cl)cc2)cc(-c2cccs2)nc1SCC(=O)O | -4.9%

Compound | inhibition
O=C(N/N=C/c1ccc(F)cc1)c1cc(-c2ccco2)nc2ccccc12 | 13%
CCOC(=O)Cn1c2ccccc2c2nc3ccccc3nc21 | 25.7%
O=C(Cn1nnc2ccccc21)NCc1ccccc1 | -8.55%
N#Cc1c(-c2ccccc2)nc(SCC(=O)N2c3ccccc3Sc3ccccc32)[nH]c1=O | 15.3%
Cc1ccc(S(=O)(=O)c2cc3c(=O)n4ccccc4nc3n(Cc3ccco3)c2=N)cc1 | -2.55%
O=C(Nc1nnc(-c2ccccc2SCc2ccccc2F)s1)Nc1ccccc1F | 0.75%
Fc1ccc(NC(=S)Nc2cccc3ccccc23)cc1F | -11.7%
COc1cccc(/C=N/NC(=O)C(=O)N/N=C/c2cccc(OC)c2O)c1O | 48% (active)
Cc1ccc(C(=O)Nc2sc3c(c2C(=O)NCc2ccco2)CCCC3)cc1 | 29.9%
O=C(Nc1ccc(N2C(=O)C3C4C=CC(C4)C3C2=O)cc1)Nc1cccnc1 (centres undefined) | 16.1%
N#Cc1ccsc1NC(=O)CN1CCN(c2ccc(O)cc2)CC1 | 14.3%
COc1cc2c(cc1OC)-c1cc3ccc4c(c3c[n+]1CC2)OCO4 | 24.4%
CCOc1cc2c(C#N)c(N3CCOCC3)nc(N)c2c(N)n1 | 51.2% (active)
O=C(Nc1ccc(F)cc1)C(=O)c1c(O)[nH]c2ccc([N+](=O)[O-])cc12 | -2.85%
COc1cccc(-c2[nH]nc3c2C(c2ccsc2)C(C#N)=C(N)O3)c1 (centres undefined) | -11%
COc1ccc(-n2c(N)c(C(=O)NCc3ccco3)c3nc4ccccc4nc32)cc1OC | 11.5%
O=C(COC(=O)c1cc(NS(=O)(=O)c2cccs2)ccc1O)Nc1cc(Cl)ccc1Cl | 13.8%
CCCCn1c(NC(=O)c2ccc(Br)o2)c(S(=O)(=O)c2ccccc2)c2nc3ccccc3nc21 | 1.65%
COCCn1c(N)c(C(=O)OCc2ccccc2)c2nc3ccccc3nc21 | 16%
Oc1ccc(NCc2ccccc2OCc2ccccc2F)cc1 | -9.2%

Compound | inhibition
CC(=O)Nc1cccc(NC(=S)Nc2cccc3ccccc23)c1 | -2.65%
Cn1c(=O)cc(C(=O)N/N=C/c2ccc(Cl)cc2)[nH]c1=O | -5.8%
COc1ccccc1NC(=O)Nc1ccnn1Cc1cccs1 | 63.1% (active)
O=c1[nH]c(=S)[nH]c(O)c1N=Nc1ccc(-c2ccccc2)cc1[N+](=O)[O-] | 16.1%
COc1ccccc1Oc1c(C)oc2cc(OC(=O)c3ccco3)ccc2c1=O | 36.7% (active)
O=S(=O)(c1ccc2nc(-c3ccco3)c(-c3ccco3)nc2c1)N1CCOCC1 | 30.4% (active)
CC(C)=CCC1=C(OCC(=O)O)C(=O)c2ccccc2C1=O | -6.2%
COc1ccc(-n2c(CNc3ccc(C)cc3)nnc2SCC(=O)Nc2nc(-c3ccccc3)cs2)cc1 | -1.4%
Cc1ccc(Sc2cc(NCCCO)c([N+](=O)[O-])c3nonc23)cc1 | 0.15%
CN1CCCc2cc3c(C(F)(F)F)cc(=O)oc3nc21 | 57.5% (active)
O=C(O)CCCN1C(=O)/C(=C/C=C/c2ccco2)SC1=S | 11.7%
COc1cc2c(C#N)c(N3CCN(C)CC3)nc(N)c2c(N)n1 | 43.2% (active)
O=[N+]([O-])c1ccc(N2CCN(CCO)CC2)c2ncccc12 | -19.1%
COc1ccc(N=C2NC(=O)/C(=C\c3ccco3)S2)cc1 | 4.75%
COc1ccc(CNC(=O)c2c(N)n(CCCN3CCOCC3)c3nc4ccccc4nc23)cc1 | 17.5%
N#Cc1sc2nc(-c3ccccc3)cc(-c3ccco3)c2c1N | 26.3%
Nc1nnc(CC(=O)N/N=C/c2cc([N+](=O)[O-])cc(Br)c2O)s1 | 30% (active)
CN(C)c1cc(Cl)c2nonc2c1N | 4.85%
CCC(NC(=O)Cc1c(C)c2c(cc(C)c3c(C)c(C)oc32)oc1=O)C(=O)O (centres undefined) | 51.6% (active)
